Results on 29 compounds are retold here after PubChem BioAssay.

Where “and” joins values, the source holds several entries; their conditions need not be identical. Identical values can stand only once. Calls of active or inactive are those of the source. Unless noted, the rule behind the calls is not given here.

Test [1] deals with Neuropilin-2 / VEGF-C interaction (human). Description: small molecules blocking Neuropilin-2/VEGF-C interaction – biochemical, microplate binding format, z-score (AID 743281). The settings on record: microplate NRP2/VEGF-C binding assay; stronger effect = lower value.
Test [2] can be described thus: modulation of C. elegans fzo-1 (AID 1259413).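 Note: fzo-1 mutant C. elegans worms in liquid wells.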 The note with it: C. elegans fzo-1 modulator screen, mean read-out; stronger effect = higher value.
Test [3] is described as follows: EMT-state selective cytotoxicity in co-culture – imaging, PC-3E GFP, TEM4-18 mCherry, primary screen (AID 1345086;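 active = compounds killing one labelled cell type while sparing the other, by normalised counts and ratio limits, not self-fluorescent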;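 for all read-outs here: cells exposed to compound for 72 h before imaging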;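 for red/green cell ratio (normalised): normalised mesenchymal count divided by normalised epithelial count so high means epithelial killing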). The note with it: PC-3E GFP / TEM4-18 mCherry co-culture, imaging cell counts, at 1 µM; for red/green cell ratio (normalised): actives lie on both sides.
A short description of test [4]: P. berghei load reduction in hepatocytes – cell-based, HepG2, luciferase luminescence, HepG2 viability, primary screen (AID 624349; in the data active = parasite load remaining mostly below about 12%, no sharp cut-off; inactive = mostly above about 10%;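 note: 100% = mean of DMSO negative control wells on the same plate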). The note with it: P. berghei liver stage in HepG2, luciferase luminescence, concentration not given here; parasite load remaining: stronger effect = lower value; viability: measured here: HepG2 viability without parasites.
Test [5] is described as follows: signal quenchers or enhancers, Cy5 substrate/SSB – biochemical, NIH Clinical Collection, E. coli SSB, artefact control for HCV NS3 helicase inhibitor project (AID 743268). The note with it: Cy5-oligo bound E. coli SSB, fluorescence interference.
The test system of test [6] is Hepatitis C virus NS3 helicase. Nature of the test: blockers of NS3h binding to DNA – biochemical, fluorescence polarization, NIH Clinical Collection, primary screen (AID 743270). The settings on record: NS3 helicase binding to Cy5-dT15 DNA, stronger effect = higher value, concentration not given here.
Test [7] deals with Single-stranded DNA-binding protein (Escherichia coli (strain K12)) (UniProt P0AGE0). Nature of the test: SSB-ssDNA binding inhibitors – biochemical, fluorescence polarization, NIH Clinical Collection, counter-screen for HCV NS3 helicase inhibitor project (AID 743271; in the data active = inhibition above about 28%). The settings on record: E. coli SSB-DNA binding, stronger effect = higher value, concentration not given here. (In general: In fluorescence polarisation assays a small probe gives low polarisation when free and higher when bound to something large.)

A short description of test [8]: compounds distorting NS3 helicase fluorescence signal – biochemical, NIH Clinical Collection, artefact control for HCV NS3 helicase inhibitor project (AID 743272).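 Note: HCV NS3 helicase with a Cy5 labelled single stranded DNA probe.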 The settings on record: fluorescence interference counterscreen, HCV NS3 helicase assay; stronger effect = lower value. On the technique in general: Counterscreens check selectivity or assay interference.
Test [9] is described as follows: galactose survival enhancers in mitochondrial complex I cybrids – cell-based, galactose medium, ATP luminescence, primary screen (AID 1645843;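 active = z-score of at least 1.8 in each of two replicates, scored against plate mean and spread of sample wells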;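 note: positive z means more ATP and so rescue of galactose-driven cybrid death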). The settings on record: complex I mutant cybrid cells, 72 h, stronger effect = higher value.
Test [10] in a line: viability loss with induced miR-34 in A549 – imaging, A549 dox-inducible miR-34, nuclei and caspase counts, primary screen (AID 1347080;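 active = compounds whose cell count with miR-34 switched on is under 0.7 times the count with it off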). The settings on record: A549 miR-34 inducible, Hoechst nuclei count, 48 h.
Where [11] appears, read: counts scaled to control wells, 1 = unselective.
Setting [12] is: measured here: epithelial PC-3E GFP cell survival.
[13] abbreviates: measured here: mesenchymal TEM4-18 mCherry cell survival.
The mark [14] stands for this setting: measured here: relative caspase fold change +Dox/-Dox.
[15] abbreviates: measured here: total cells with miR-34 induction, stronger effect = lower value.
The mark [16] stands for this setting: measured here: total cells without miR-34 induction.

Turning to `CC12C/C(=C/O)C(=O)C[C@@H]1CC[C@@H]1[C@@H]2CCC2(C)[C@H]1CC[C@]2(C)O` (some centres not stated), the call in [1] was inactive. In addition, the mean signal in test [2] was 230 (inactive).

For the compound `CC[C@]1(O)CC[C@H]2[C@@H]3CCC4=CCCC[C@@H]4[C@H]3CCC21C` (some centres not stated), the compound was classed as inactive in test [1]. For the same compound, the mean signal in test [2] was 230 (inactive).

As for `O=C1NCC[C@@H]1O`, the red/green cell ratio (normalised) in test [3] (setting [11]) is 0.9 (inactive). The normalised cell number is 1.14 in test [3] (setting [12]) and 1.03 in [3] (setting [13]).

For `CC(C)=CCC[C@H](C)[C@H]1CC[C@]2(C)C[C@H]3[C@@H](C(=O)C[C@@]3(C)O)/C(C=O)=C\C[C@@H]12`, the red/green cell ratio (normalised) in test [3] (setting [11]) is 0.95 (inactive). For the same compound, the results for the normalised cell number in test [3] (setting [12]) and in test [3] (setting [13]) were 0.85 and 0.8, respectively.

Turning to `CC12CC[C@H]3[C@@H](CC=C4C[C@@H](O)CCC43C)[C@@H]1CCC2=O` (some centres not stated), the outcome in test [1] was inactive. Besides, the mean signal in test [2] is 245 (inactive).

Take `Fc1ccc(C2CCNCC2COc2ccccc2)cc1` (configuration not stated): the red/green cell ratio (normalised) in [3] (setting [11]) was 0.82 (inactive). Also, the normalised cell number stood at 1.28 in test [3] (setting [12]) and 1.05 in test [3] (setting [13]).

On to `CC12CC[C@H]3[C@@H](CCC4=CC(=O)CC[C@@H]43)[C@@H]1CC[C@@H]2O` (some centres not stated), for which the compound was classed as inactive in [1]. The mean signal in test [2] is 225 (inactive).

As usually defined, the viability is a read-out of living cells in per cent, often relative to untreated cells. As a reminder, the inhibition is the drop in the measured response relative to a control, in per cent. As to `Oc1ccc2c3c1OC1C(O)CC[C@@]4(O)[C@@H](C2)N(CC2CCC2)CC[C@]314` (some centres not stated), the parasite load remaining in test [4] was 133% (inactive). In addition, the viability in test [4] worked out at 141%. Further, the fluorescence ratio in test [5] was 0.97 (inactive); in test [8], 0.88 (inactive). Besides, the inhibition in test [6] was -1.98% (inactive); in test [7] it was 9.14% (inactive). Further, in test [1], the z-score is -0.335 (inactive). Moreover, the mean signal in test [2] is 241 (inactive).

For `COc1cc(=O)oc(/C=C/C=C/C=C/C(C)=C/[C@@]2(C)O[C@@H](C)[C@@](C)(O)[C@@H]2O)c1C`, in test [3] (setting [11]), the red/green cell ratio (normalised) was 0.98 (inactive). Also, the normalised cell number was found to be 0.87 in test [3] (setting [12]) and 0.85 in test [3] (setting [13]).

For the compound `CC1NCCc2cc(O)c(O)cc21` (configuration not stated), the red/green cell ratio (normalised) in test [3] (setting [11]) was 0.96 (inactive). Besides, the figures for the normalised cell number in test [3] (setting [12]) and in test [3] (setting [13]) were 1.11 and 1.06, respectively.

With `COc1cc2c(c3oc4cccc(O)c4c(=O)c13)[C@@H]1C=CO[C@@H]1O2`, the red/green cell ratio (normalised) in test [3] was 0.95 (inactive). Further, the normalised cell number in test [3] (setting [12]) came out at 1.04; in test [3] (setting [13]), 0.98.

Regarding `CC12CCC(=O)C=C1CC[C@@H]1[C@@H]2CCC2(C)[C@@H](O)CC[C@@H]12` (some centres not stated), the result in test [1] was inactive. Further, in test [2], the mean signal was 263 (inactive).

With `Nc1ccc(-c2ccccc2)cc1`, the red/green cell ratio (normalised) in [3] (setting [11]) is 1.07 (inactive). Besides, the normalised cell number in test [3] (setting [12]) amounted to 0.96; in test [3] (setting [13]) it was 1.03.

With `C[C@@H]1CC[C@H]2[C@@H](C)C(=O)O[C@@H]3O[C@]4(C)CC[C@@H]1[C@]32OO4`, the red/green cell ratio (normalised) in [3] (setting [11]) was 1.06 (inactive). The values for the normalised cell number in test [3] (setting [12]) and in test [3] (setting [13]) were 0.97 and 1.03, respectively.

In the case of `CN1CC[C@@]2(C)c3cc(O)ccc3N(C)[C@@H]12`, the red/green cell ratio (normalised) in test [3] (setting [11]) is 1.19 (inactive). In addition, the normalised cell number in test [3] (setting [12]) was determined as 0.88; in test [3] (setting [13]), 1.05.

In the case of `C=C1C[C@@H]2[C@H](CCC3(C)C(=O)CC[C@@H]23)C2(C)C=CC(=O)C=C12` (some centres not stated), in test [1], the call was inactive. The mean signal in test [2] was 265 (inactive).

Regarding `C=Cc1cc(OC)c2c(c1)c(=O)oc1c2cc(OC)c2c(O)ccc([C@@H]3O[C@@H](C)[C@H](OC(C)=O)[C@H](N(C)C)[C@H]3O)c21`, the red/green cell ratio (normalised) in [3] (setting [11]) was 0.75 (inactive). In addition, the normalised cell number is 0.41 in [3] (setting [12]) and 0.31 in [3] (setting [13]).

For `COc1cc(O)c(C(=O)O)c(-c2cc(O)c(O)cc2C)c1`, the red/green cell ratio (normalised) in test [3] (setting [11]) is 1.12 (inactive). The normalised cell number is 0.82 in test [3] (setting [12]) and 0.92 in [3] (setting [13]).

With `CC12Cc3cn[nH]c3C[C@@H]1CC[C@@H]1[C@@H]2CCC2(C)[C@H]1CC[C@]2(C)O` (some centres not stated), the call in [1] was inactive. Further, in [2], the mean signal is 229 (inactive).

For `C=C(C)CN1CC[C@]23c4c5ccc(O)c4O[C@H]2c2[nH]c4ccccc4c2CC3(O)C1C5` (some centres not stated), the compound was called inactive in test [1]. The mean signal in test [2] is 243 (inactive).

As for `Oc1ccc2c3c1O[C@H]1c4[nH]c5ccccc5c4CC4(O)C(C2)N(CC2CC2)CC[C@]314` (some centres not stated), the result in [1] was inactive. In addition, the mean signal in [2] is 234 (inactive).

As to `N#Cc1c(Cl)nc(NC2CC2)c2ccccc12`, the red/green cell ratio (normalised) in test [3] (setting [11]) is 0.69 (inactive). Besides, the normalised cell number was found to be 1.32 in [3] (setting [12]) and 0.91 in [3] (setting [13]).

For the compound `CC(C)(O)[C@@H]1[C@H]2OC(=O)[C@@H]1C1(O)C[C@H]3O[C@]34C(=O)O[C@H]2[C@]14C` (some centres not stated) (tested in a mixture with another compound), the result in test [1] was inactive. Further, in test [2], the mean signal was 237 (inactive).

`NCCc1c[nH]c2ccc(O)cc12`: the z-score in test [9] is 0.29 (inactive) and 0.4 (inactive).

Take `COc1cc2c(cc1OC)[C@@]13CCN4CC5=CCOC6CC(=O)N2C1[C@H]6[C@H]5C[C@H]43` (some centres not stated): the fold change in [10] (stronger effect = lower value) was 0.942 (inactive); in [10] (setting [14]), 2.52. Besides, the cell count in [10] (setting [15]) turned out to be 11600; in test [10] (setting [16]), 12300.

Take `CC(C)C[C@@H](CN)CC(=O)O`: the parasite load remaining in test [4] is 133% (inactive) and 53% (inactive). The viability in test [4] is 88.1% and 116%. Moreover, the red/green cell ratio (normalised) in [3] is 1.06 (inactive). Further, the normalised cell number turned out to be 1.2 in test [3] (setting [12]) and 1.27 in test [3] (setting [13]). For the same compound, the fold change is 0.933 (inactive) in [10] (stronger effect = lower value) and 3.45 in [10] (setting [14]). In addition, the values for the cell count in test [10] (setting [15]) and in test [10] (setting [16]) were 12300 and 13200, respectively.

As to `C=CCSSCC=C`, the red/green cell ratio (normalised) in test [3] was 1.09 (inactive). Moreover, the normalised cell number in test [3] (setting [12]) amounted to 0.87; in test [3] (setting [13]) it was 0.95.

For `O=c1c(O)c(-c2ccc(O)c(O)c2)oc2c(O)c(O)cc(O)c12`, in test [3], the red/green cell ratio (normalised) is 1.09 (inactive). Also, the normalised cell number is 0.84 in test [3] (setting [12]) and 0.91 in test [3] (setting [13]).

As to `O=C1CCCC2C3CC(CN12)[C@@H]1CCCCN1C3` (some centres not stated), the red/green cell ratio (normalised) in test [3] (setting [11]) was 1.13 (inactive). In addition, the normalised cell number in test [3] (setting [12]) is 0.86; in [3] (setting [13]), 0.98.
